Reference: PubChem BioAssay
The source made the active and inactive calls.

What was measured:
[1] = compound effects on lung adenocarcinoma cell viability – A549, calcein-AM fluorescence, 48 h, basal, profiling panel (AID 1162); details: higher = more signal
[2] = compound effects on differentiated 3T3-L1 adipocyte viability – cell-based, 3T3-L1 adipocytes, calcein-AM fluorescence, 48 h, basal, profiling panel (AID 1163); details: 3T3-L1 adipocytes viability, higher = more signal
[3] = compound effects on hepatocellular carcinoma cell viability – HepG2, calcein-AM fluorescence, 48 h, basal, profiling panel (AID 1164); details: higher = more signal
[4] = compound effects on multiple myeloma cell viability – MM1S, calcein-AM fluorescence, 48 h, basal, profiling panel (AID 1165); details: higher = more signal;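 note: viability of MM1S multiple myeloma cells under basal unstimulated conditions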
[5] = calcein-AM signal in unstimulated myeloma cells – cell-based, calcein-AM fluorescence, 48 h, PK04 Diversity Set, profiling panel (AID 1166); details: RPMI8226 myeloma viability, higher = more signal;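 note: cells grown under basal conditions without added stimulus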
[6] = JC-1 mitochondrial signal, unstimulated HepG2 cells – cell-based, JC-1 fluorescence, 24 h, 100 nL compound, profiling panel (AID 1167); details: HepG2 mitochondrial potential, higher = more signal
[7] = JC-1 mitochondrial signal, unstimulated adipocytes – cell-based, JC-1 fluorescence, 3T3-L1 adipocytes, 24 h, 100 nL compound, profiling panel (AID 1168); details: JC-1 mitochondrial fluorescence, higher = more signal, called active from +8 up or from −8 down
[8] = JC-1 mitochondrial signal, unstimulated myeloma cells – cell-based, JC-1 fluorescence, RPMI8226, 24 h, 100 nL compound, profiling panel (AID 1169); details: JC-1 mitochondrial potential fluorescence, higher = more signal
[9] = JC-1 mitochondrial signal, unstimulated MM1S myeloma – cell-based, JC-1 fluorescence, 24 h, 100 nL compound, profiling panel (AID 1170); details: MM1S mitochondrial potential, higher = more signal
[10] = resazurin metabolic signal in A549 cells – cell-based, resazurin fluorescence, 24 h, PK04 Diversity Set, profiling panel (AID 1171); details: A549 viability, higher = more signal, called active from +8 up or from −8 down
Note: test concentration not given here.

Row | SMILES | z-score [1] | z-score [2] | z-score [3] | z-score [4] | z-score [5] | z-score [6] | z-score [7] | z-score [8] | z-score [9] | z-score [10]
1 | C[N+](C)(C)CCCC[C@@H]1NC(=O)[C@@H]2C[C@H](C(=O)NCCCCCCNC(=O)CS)[C@H](c3ccc(O)cc3)N2C1=O | -0.617 | -0.0068 | -0.0675 | -0.14 | -0.385 | 0.439 | -0.888 (inactive) | -0.111 | -0.432 | -0.382 (inactive)
2 | C=C(C(=O)CC[C@H](OC(C)=O)c1ccccc1OCCO)C(C)C | -2.33 | -0.375 | -3.04 | -0.899 | -1.94 | -0.892 | 1.99 (inactive) | -0.621 | -1.19 | -2.7 (inactive)
3 | O[C@@H](Cc1ccccc1)[C@@H](/C=C/C1CC1)NCc1cccc(Cl)c1 | 0.399 | -0.15 | -1.39 | -3.35 | -2.71 | -0.626 | 0.713 (inactive) | -1.01 | -1.7 | -0.707 (inactive)
4 | COC(=O)[C@]1(Cc2ccccc2)N=C(c2ccc(OCCCO)cc2)O[C@@H]1c1ccccc1N=[N+]=[N-] | -2.41 | 0.574 | -5.44 | -3.61 | -3.66 | -2.75 | -0.223 (inactive) | -1.13 | -2.9 | -2.87 (inactive)
5 | CCCCC(=C=CC[C@H](O)c1cccc(OCCO)c1)C[C@H](O)c1ccccn1 | 1.35 | 1.2 | 1.3 | -0.497 | 1.43 | 1.17 | -1.63 (inactive) | 0.0444 | -1.1 | 2.05 (inactive)
6 | [N-]=[N+]=NCc1ccccc1[C@@H]1OC(c2ccc(OCCCO)cc2)=N[C@]1(CCS(=O)(=O)c1ccccc1)C(N)=O | 0.338 | -0.676 | 0.834 | 0.369 | 0.102 | -1.67 | -0.0551 (inactive) | -0.875 | -1.16 | -0.174 (inactive)
7 | CN(C)C(=O)[C@]1(Cc2ccccc2)N=C(c2ccc(OCCCO)cc2)O[C@@H]1c1ccccc1N=[N+]=[N-] | -0.279 | -0.336 | -0.987 | -3.2 | -4.26 | 1.43 | 2.9 (inactive) | -1.18 | -2.37 | -1.75 (inactive)
8 | CN(C)CCCCNC(=O)[C@@H]1C[C@@H]2C(=O)N[C@@H](CCCCN)C(=O)N2[C@@H]1c1ccc(O)cc1 | 0.48 | -1.51 | 0.377 | -0.388 | 0.473 | -1.58 | 0.627 (inactive) | -0.836 | -1.29 | 0.0719 (inactive)
9 | O=C1C2C=CC(C(O)c3ccc4c(c3)OCO4)N(Nc3ccc([N+](=O)[O-])cc3)C2C(=O)N1c1ccccc1 (stereo not given) | -0.649 | -1.09 | 0.199 | 0.259 | -0.169 | -0.941 | -0.856 (inactive) | 0.575 | -0.77 | -0.0894 (inactive)
10 | [N-]=[N+]=Nc1ccccc1C[C@]1(C(=O)NCc2ccccc2)N=C(c2ccc(OCCCO)cc2)O[C@H]1c1ccccc1N=[N+]=[N-] | -1.33 | 0.0309 | -1.2 | -2.94 | -3.55 | 1.58 | 0.00967 (inactive) | -1.18 | -2.49 | -1.6 (inactive)
11 | NC(=O)NCC#Cc1ccc2c(c1)[C@]1(C(=O)N2)[C@H](C(=O)O)[C@H]2C(=O)O[C@H](c3ccccc3)[C@H](c3ccccc3)N2[C@@H]1c1ccc(O)cc1 | 0.715 | 0.407 | 0.611 | -0.944 | 0.0565 | -1.43 | -1.56 (inactive) | 0.123 | 0.126 | 1.22 (inactive)
12 | C#CCN(C/C=C/c1ccccc1)[C@H](CO)c1ccccc1 | -1.94 | -0.27 | -1.76 | -2.02 | -1.96 | -2.74 | -0.471 (inactive) | -0.746 | 0.0614 | -0.96 (inactive)
13 | COc1ccccc1CN1C(=O)c2ccccc2[C@@]2(Cc3ccccc3N(CCCN(C)C)C2=O)[C@@H]1c1ccc(CO)cc1 | -0.733 | 1.31 | -0.655 | 0.229 | -0.0261 | 0.511 | -0.459 (inactive) | 0.00572 | -0.343 | -0.483 (inactive)
14 | O=c1cccc(-c2ccccc2Cl)o1 | 0.586 | 0.528 | 0.614 | -1.04 | 0.0055 | -0.98 | -0.428 (inactive) | -0.103 | 0.304 | -0.0719 (inactive)
15 | NCCCCCCNC(=O)[C@H]1C[C@H]2C(=O)N[C@@H](Cc3ccccc3)C(=O)N2[C@H]1c1cccc(OCCO)c1 | 0.516 | 0.454 | -0.378 | 0.456 | 0.112 | -0.215 | 0.896 (inactive) | -0.802 | -0.531 | 1.21 (inactive)
16 | C=CCN1C(=O)[C@]2(O[C@H](CCO)[C@@H]([Si](C)(C)c3ccc(OC)cc3)[C@@H]2C)c2cc(N(C=O)c3ccccc3)ccc21 | -3.81 | 0.532 | -4.8 | -3.05 | -4.39 | -1.98 | -0.422 (inactive) | -0.993 | -2.23 | -5.28 (inactive)
17 | O=C1NC(=O)C2C1C=CC(C(O)c1ccc(I)cc1)N2Nc1ccccn1 (stereo not given) | -0.0915 | -0.891 | -0.145 | -0.619 | -0.566 | -1.35 | -0.47 (inactive) | 0.537 | -0.0562 | -0.107 (inactive)
18 | CC1CC/C=C\[C@H]2OC34C=CCN(Cn5nnc6ccccc65)C(=O)[C@H]3N(CCCCCO)C(=O)[C@@H]4C2C(=O)O1 (stereo not given in full) | -0.306 | 0.393 | -0.841 | 1.4 | -0.0074 | 0.944 | 0.516 (inactive) | 0.727 | -0.124 | 0.411 (inactive)
19 | CCC(CC)C(O)C1C=CC2C(=O)N(c3ccccc3)C(=O)C2N1Nc1ccccc1 (stereo not given) | 0.857 | -1.31 | 1.72 | -0.127 | -0.092 | -1.48 | -2.32 (inactive) | 0.0116 | -0.403 | 0.328 (inactive)
20 | C=CCN(Cc1ccccc1)C(=O)C(c1cccs1)N(C(=O)/C=C\C(=O)O)c1ccc(CCOCCO)cc1 (stereo not given) | 0.631 | 0.007 | 0.97 | 1.82 | 0.526 | 0.427 | 0.319 (inactive) | 0.697 | -1.06 | -0.52 (inactive)
21 | COc1ccc(NC(=O)O[C@H]2[C@H](OC(=O)c3cc4ccccc4[nH]3)[C@@H](OC(=O)c3cc4ccccc4[nH]3)[C@@H](OC)O[C@@H]2CO)cc1 | 0.349 | 0.203 | 0.825 | -0.699 | 0.422 | 0.923 | 1.93 (inactive) | 0.168 | -0.117 | -1.92 (inactive)
22 | COCCCNC(=O)[C@]1(Cc2ccccc2)N=C(c2ccc(OCCCO)cc2)O[C@@H]1c1ccccc1CN=[N+]=[N-] | 1.16 | 0.52 | 1.57 | -0.488 | -2.52 | 2.15 | -0.0892 (inactive) | -0.985 | -0.712 | -1.43 (inactive)
23 | COc1ccc(C(O)C2C=CC3C(=O)N(C)C(=O)C3N2NC(=O)OC(C)(C)C)c2ccccc12 (stereo not given) | -0.844 | -0.769 | -1.99 | 0.18 | -0.463 | -2.62 | 0.549 (inactive) | 0.674 | 0.932 | 1.94 (inactive)
24 | C=C(CCCC)/C(=C/C[C@H](OC(C)=O)c1ccc(OCCO)cc1)c1cnc2ccccc2c1 | -0.138 | 0.0248 | -0.257 | -2.17 | -0.861 | 1.91 | -1.26 (inactive) | -0.108 | -0.552 | 1.24 (inactive)
25 | Cc1ccc([C@H]2C(C(=O)O)=CCN2S(=O)(=O)c2ccc(C)cc2)cc1 | -0.261 | -0.456 | -0.577 | -0.458 | -0.922 | -1.39 | -0.521 (inactive) | 0.284 | -0.0534 | -0.29 (inactive)
26 | CC(C)CNC(=O)[C@@]1(Cc2ccccc2I)c2ccccc2C(=O)N(Cc2ccccc2C(F)(F)F)[C@H]1c1ccc(CO)cc1 | -0.942 | -0.716 | -0.0693 | -0.722 | -0.548 | 0.081 | 0.752 (inactive) | -0.844 | -0.167 | -0.328 (inactive)
27 | COc1ccc(C#Cc2ccc3c(c2)[C@]2(C(=O)N3)[C@H](c3ccc(O)cc3)N3[C@H](c4ccccc4)[C@H](c4ccccc4)OC(=O)[C@H]3[C@@H]2C(=O)N2CCc3cc(OC)c(OC)cc3C2)cc1 | -0.258 | -0.817 | -0.0752 | -0.405 | -2.87 | -0.458 | 2.25 (inactive) | -0.727 | -0.418 | -0.565 (inactive)
28 | CC(C)(C)OC(=O)CC[C@]1(C(=O)NCCN2CCOCC2)COC(c2ccc(OCCCO)cc2)=N1 | 0.263 | -0.555 | 0.854 | -0.61 | 0.512 | 0.0561 | 0.588 (inactive) | 0.212 | -0.699 | 0.412 (inactive)
29 | CCOC(=O)C1=CC[C@@H](c2ccccc2)N(S(=O)(=O)c2ccc(C)cc2)[C@H]1c1ccc(CC)cc1 | -0.516 | -0.932 | -0.217 | 0.677 | 0.0825 | 5.94 | -0.149 (inactive) | -0.27 | -1.84 | 1.48 (inactive)
